Values without a mark were called inactive.

The first experiment concerns Vero E6 infected with SARS-CoV-2. The experiment can be described thus: inhibition of SARS-CoV-2 cytopathic effect; higher = more antiviral protection, active = above 15. The following applies: 833.33 nM; 48 h. For orientation: Protection from cytopathic effect is a common read-out in antiviral testing.
As for `c1ccc(-c2oc3ncnc(NC[C@@H]4CCCO4)c3c2-c2ccccc2)cc1`, the “inhibition of SARS-CoV-2 cytopathic effect” value (“inhibition” for short) is 0.71%.
On the same count and under the same terms, to `O=C(Nc1ccc([N+](=O)[O-])cc1O)Nc1ccccc1Br` belongs 0.15%; to `C[C@]1(COc2ccc(N3CCC(Oc4ccc(OC(F)(F)F)cc4)CC3)cc2)Cn2cc([N+](=O)[O-])nc2O1` [delamanid], 2.83%.
On the same count and under the same terms, the value for `CCc1c(-c2ccccc2)c(-c2ccccc2)nn1-c1ccccc1-c1cccc(OCC(=O)O)c1` was 0.13%; that for `Nc1ncc2c(n1)CC(c1ccco1)CC2=O` (configuration not stated) was 4.74%; that for `Nc1ncnc2c1c(-c1cnc3[nH]ccc3c1)nn2C1CCCC1` was -3.88%.
For the compound `CCCCC/C=C\C/C=C\C/C=C\C/C=C\CCCC(=O)Nc1ccc(O)cc1`, the “inhibition” value is 0.42%.
On to `CCCC(C)NC(=O)c1ccc(Cl)c(Cl)c1` (configuration not stated), for which the “inhibition” value was -2.38%.
The same measure, in the same setting: the value for `CC(C)C[C@@H](N)C1(c2ccc(Cl)cc2)CCC1` was -1.42%.

The experiment is the same for the next values; noted with them: 10000 nM; 48 h.
For `COc1ccnc(C[S+]([O-])c2nc3cc(OC(F)F)ccc3[nH]2)c1OC` (configuration not stated) [pantoprazole], the “inhibition” value is 0.79%.
With `C=CC[C@]1(O)CC[C@H]2[C@@H]3CCC4=CCCC[C@@H]4[C@H]3CC[C@@]21C` [allylestrenol], the “inhibition” value is 1.75%.
On to `C[C@H](/C=C/[C@H](C)C(C)(C)O)[C@H]1CC[C@H]2/C(=C/C=C3C[C@@H](O)C[C@H](O)C3)CCC[C@]12C` [paricalcitol], for which the “inhibition” value was -0.81%.
`C/C(=N\Nc1nnc2c(n1)[nH]c1c(C)cccc12)c1ccccn1`: the “inhibition” value is -7.81%.
Take `COC(=O)[C@H](c1ccccc1Cl)N1CCc2sccc2C1` [clopidogrel]: the “inhibition” value is -0.85%.
`CC(=O)N[C@@H](CS)C(=O)O` [acetylcysteine]: the “inhibition” value was 3.74%.
With `COc1ccc(N2CCOCC2)c2sc(NC(=O)N3CCC(C)(O)CC3)nc12` [tozadenant], the “inhibition” value is -2.66%.
For `Cc1c(C)c2c(c(C)c1O)CC[C@@](C)(CCC[C@H](C)CCC[C@H](C)CCCC(C)C)O2` [vitamin-E], the “inhibition” value was 0.23%.
Take `COc1ccn2ncc(-c3nc4[nH]nc(NC(=O)c5ccc(F)cc5)c4cc3F)c2c1`: the “inhibition” value was -6.79%.
On to `C[C@@H]1NC(=O)[C@@H]2CCCN2C(=O)[C@H](CC(N)=O)NC(=O)[C@@H]2CSSC[C@H](N)C(=O)N[C@H]3CSSC[C@H](NC1=O)C(=O)N[C@@H]([C@@H](C)O)C(=O)NCC(=O)N[C@H](C(=O)N[C@@H](Cc1ccc(O)cc1)C(=O)O)CSSC[C@H](NC(=O)[C@H](Cc1ccc(O)cc1)NC(=O)[C@H](CCC(=O)O)NC3=O)C(=O)N2` [linaclotide], for which the “inhibition” value is 3.24%.
On the same count and under the same terms, to `O=C(c1c2ccccc2cc2ccccc12)N1CCC(N2CCC[C@@H](C(=O)N3CCOCC3)C2)CC1` belongs -6.08%; to `CC(=O)NC[C@H]1CN(c2ccc(-c3ccc(CNCc4cnn[nH]4)cc3)c(F)c2)C(=O)O1` [radezolid], 2.43%.
Turning to `CCN(CC)CCCCNc1ncc2cc(-c3c(Cl)cccc3Cl)c(NC(=O)NC(C)(C)C)nc2n1`, the “inhibition” value is 13.4%.
On to `CC[C@H]1[C@@H](O)[C@@H]2[C@H](CC[C@]3(C)[C@@H]([C@H](C)CCOS(=O)(=O)O)CC[C@@H]23)[C@@]2(C)CC[C@@H](O)C[C@@H]12`, for which the “inhibition” value was 1.9%.
With `NCc1c[nH]c(=S)n1[C@H]1CCc2c(F)cc(F)cc2C1` [nepicastat], the “inhibition” value is -0.04%.
Turning to `CC(C)COC(=O)c1ccc(N)cc1` [isobutamben], the “inhibition” value is 1.5%.
Still for that read-out and setting: to `Cc1coc2c1C(=O)C(=O)c1c-2ccc2c(C)cccc12` [tanshinone-I] belongs -1.34%; to `CN[C@@H](C)C(=O)N[C@H](C(=O)N1CCC[C@H]1c1nc(C(=O)c2ccc(F)cc2)cs1)C1CCCCC1`, -4.24%; to `Cc1cccc(C)c1NC(=O)CC12CCCN1CCC2` [pilsicainide], -1.57%.
The same measure, in the same setting: to `CC(=O)c1cc([N+](=O)[O-])c(Sc2ccc(F)cc2F)s1` belongs 19.6% (active); to `CCOC(=S)SSC(=S)OCC` [dixanthogen], 1.23%.
As for `COc1cc(N)c(Cl)cc1C(=O)OCCCN1CCCCC1`, the “inhibition” value is 1.72%.
For `COc1ccc(CN(C(=O)[C@@H](N)Cc2c(C)cc(C(N)=O)cc2C)[C@@H](C)c2ncc(-c3ccccc3)[nH]2)cc1C(=O)O` [eluxadoline], the “inhibition” value is 1.03%.

The values above are taken from the supplement of paper PMC13380429.
